# Among all 290,000 compounds or so, about 3,300 (1.1%) were called active. Shown is part of a subset that was picked to be rich in actives. Values without a mark were called inactive. No stated cut-off is given here; in the data, active means binding response below about 67% or above about 130%; inconclusive means no clear call, values can overlap the other calls; inactive means in between.
# Target: Mitogen-activated protein kinase kinase kinase 2 (Homo sapiens) (UniProt Q9Y2U5)
# Assay: modulators of MEK5 binding to wildtype MEKK2, primary screen, biochemical, multiplex bead flow cytometry, Alexa488-MEK5 (AID 1531)
# Details: Alexa488-MEK5 binding to MEKK2 WT, at 10 µM, actives lie on both sides
row,Compound,binding response (% of control)
1,COc1ccc(C#Cc2c(-c3ccc(OC)cc3)oc3ccc(-c4ccc5c(c4)OCO5)cc23)cc1,96%
2,C#CCOCCOCCOCCNc1nc(N2CCN(C(=O)[C@H](CCC(=O)O)n3cc(C(N)CO)nn3)CC2)nc(N2CCN(C(=O)[C@H](CCCCN)n3cc(C(N)CC(C)C)nn3)CC2)n1 (stereo partly specified),69%
3,CCN(C(=O)COc1ccc(C(=O)c2ccccc2)cc1)c1ccccc1,101%
4,COc1ccccc1NC(=O)c1ccc(N2CC3CC(C2)c2cccc(=O)n2C3)c(NC(=O)c2cccnc2)c1 (stereo unspecified),105%
5,CCCN1CCN(C(=O)CCCNC(=O)c2ccc(Cl)cc2)CC1,100%
6,N#C/C(=C\c1cccnc1)C(=O)Nc1ccc(SC(F)F)cc1,107%
7,O=C1CCN(Cc2ccccc2)CCN1[C@H](CSc1ccccc1)c1ccccc1,90%
8,Cn1c(SCC(=O)N2CCCC2)nnc1-c1ccc2c(c1)OCO2,105%
9,CN1CCC(=O)N([C@H](CO)Cc2ccccc2)CC1,97%
10,COc1cc(C2C3=C(CCCC3=O)OC3=C2C(=O)CCC3)ccc1OCC(=O)Nc1ccccc1,96%
11,NC(N)=N/N=C/c1ccc(OCc2ccc(Cl)cc2Cl)cc1,213% (active)
12,COc1cccc(OCC(=O)NNC(=O)c2cnccn2)c1,2% [inhibitor] (active)
13,CCN(CC)CCn1cnc2c1c(=O)[nH]c(=O)n2Cc1ccccc1,104%
14,CSc1ccc(/C=N/N2CCN(Cc3ccccc3Cl)CC2)cc1,99%
15,CN1CCN(CCNC(=O)Nc2ccc([N+](=O)[O-])cc2)CC1,105%
16,CC(C)(C)NC(=O)Cn1cnc([N+](=O)[O-])n1,2% [inhibitor] (active)
17,CC(C)(C)c1nnc(NC(=O)C2c3ccccc3Oc3ccccc32)s1,39% [inhibitor] (active)
18,CCCCCCCCCCOC(=O)Cn1c(COc2ccc(C)cc2)[n+](C)c2ccccc21,319% (active)
19,O=C(O)c1ccccc1C(=O)Nc1ccccc1[N+](=O)[O-],0% (active)
20,COc1cccc(CNC(=O)Cc2csc(Nc3nc(=S)[nH]c4ccccc34)n2)c1,90%
21,Cc1cccc(Nc2nc(NCCO)nc(N3CCCC3)n2)c1,109%

row,Compound,binding response (% of control)
1,COCCNC(=O)CN(Cc1ccco1)C(=O)CCC(=O)Nc1nccs1,103%
2,CCCC[C@@H]1CN=C(N)N1CCc1cccc(F)c1,107%
3,O=S(=O)(NCC1CC1)c1ccc(F)c(Cl)c1,97%
4,COc1ccc2c(c1)c(C(=O)N/N=C/c1cccs1)c(C)n2C,99%
5,O=C(NCCNc1ccccc1[N+](=O)[O-])c1ccccc1F,105%
6,CCn1cc(C(=O)NCC(=O)NC(C)(C)CO)c(=O)c2cc3c(cc21)OCO3,101%
7,Cc1ccc(SCC(=O)NNC(=O)c2ccc(S(C)(=O)=O)cc2)cc1,102%
8,Clc1cccc(Cl)c1OCCOCCNCc1ccccc1,109%
9,CCN1CCN(CCCCOc2ccccc2F)CC1,98%
10,Cc1cc2cc(CNC(=O)c3ccc(S(=O)(=O)N4CCOCC4)cc3)ccc2[nH]1,97%
11,O=C(Cn1cnc2ccccc21)Nc1ccccc1-c1ccccc1,115%
12,CCC1CCCCN1CCCNC(=O)C1CCC(Cn2c(=O)[nH]c3ccccc3c2=O)CC1 (stereo unspecified),110%
13,CCOC(=O)C1CCN(C(=O)COc2cccc3ccccc23)CC1,97%
14,CC(C)(C)NC(=O)NC(=O)COC(=O)C1c2ccccc2Oc2ccccc21,100%
15,O=C(NCc1ccncc1)NC12CC3CC(CC(C3)C1)C2,87%
16,COc1ccc(-c2c(NC(=O)c3ccco3)oc3ccc(Cl)cc3c2=O)cc1,104%
17,COc1ccc(CCNCc2c(-c3ccccc3)n(C)c3ccccc23)cc1,131%
18,CN1CCN(/N=C/c2ccc(C#N)cc2)CC1,166% (active)
19,Cc1cc(C)cc(N(CC(=O)N2CC=C(c3ccccc3)CC2)S(=O)(=O)c2c(C)noc2C)c1,112%
20,CCCc1cc(=O)[nH]c(SCC(=O)N2C(C)CCCC2C)n1 (stereo unspecified),113%
21,O=C(NCc1ccccc1)C1=C[C@@H](c2ccccc2)C[C@@H](OCCCCO)O1,101%

row,Compound,binding response (% of control)
1,Cc1ccc(C(C)C)cc1OCC(=O)Nc1ccccc1N1CCCC1,100%
2,CC1(C)c2[nH]c3ccccc3c2C[C@H]2C(=O)N(N)CC(=O)N21,110%
3,O=C(CCn1c(=O)[nH]c2ccccc2c1=O)NCCCN1CCN(c2cccc(Cl)c2)CC1,108%
4,CCOc1ccc(N=C2SC(C(=O)O)CC(=O)N2C)cc1 (stereo unspecified),92%
5,O=C(CN1CCOc2ccccc21)N1CCC(Cc2ccccc2)CC1,107%
6,COc1ccc(CCNC(=O)c2cc3sccc3n2C)cc1OC,104%
7,CN1CCC(CN)(N2CCN(c3ccccc3)CC2)CC1,146% (active)
8,CC(Sc1nnc(CNC(=O)c2ccccc2F)n1C)C(=O)Nc1nccs1 (stereo unspecified),101%
9,O=C(NCc1ccccc1Cl)NC(=O)c1csc([N+](=O)[O-])c1,-14% [inhibitor] (active)
10,CCOC(=O)c1cc2c(ccn2C)n1CC(=O)N1CCC(C)CC1,110%
11,COc1cccc(OCC(=O)Nc2ccccc2C(N)=O)c1,115%
12,CN(Cc1ccccc1)CC(O)COc1ccc(CNCc2cc3ccccc3s2)cc1 (stereo unspecified),138% (active)
13,O=S(=O)(Cc1nnnn1-c1ccccc1)c1ccccc1,108%
14,CCn1c(SCC(=O)NC2CC2)nnc1-c1ccccc1OC,100%
15,CCOC(=O)C1(Cc2ccccc2C(F)(F)F)CCN(C(=O)c2cc(C)n(C)n2)CC1,91%
16,COCCN1C=C2C(=O)C(C)(OC(=O)C3CCCC3)C(=O)C=C2C=C1c1ccsc1 (stereo unspecified),164% (active)
17,Cc1noc(C)c1S(=O)(=O)N(C)Cc1ccccc1,5% [inhibitor] (active)
18,O=C(NC1CCN(Cc2ccccc2)CC1)c1ccccc1F,101%
19,COc1ccc(CC(=O)Nc2cc(S(=O)(=O)N3CCCCC3)ccc2N2CCN(C)CC2)cc1,103%

# — PubChem BioAssay AID1531 (NMMLSC, 2009)
